Results on 13 compounds are retold here after PubChem BioAssay (NCI).

The structures appear in SMILES notation. Compounds without any hit were thinned out: in the full panel of roughly 83,000, 20% have a hit.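 Interpretation: 100, growth as untreated; towards 0, rising growth inhibition; 0, no net growth; 0 to -100, cell death. Compounds scoring below 10 were considered active.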 Unmarked numbers belong to inactive results. Active and inactive are the calls of the source.

Some test systems named below: NCI-H23 lung; NCI-H226 lung; NCI-H322M lung; HOP-62 NSCLC; NCI-H460 lung; HOP-92 NSCLC; NCI-H522 lung; A549/ATCC NSCLC; 786-0 renal; COLO 205 colon.
Test in all cases: NCI-60 one-dose screen, 48 h (100 = growth as untreated, 0 = no growth, -100 = all killed)
Common to all, as to settings: 10 µM unless noted

As to `O=C(O)C(O)C(O)C(=O)O.[NH-]C1CCCCC1[NH-].[Pt+2]` (stereo not given), the growth is 107% in the assay with NCI-H23 lung; 102% in the assay with NCI-H226 lung; 117% in the assay with NCI-H322M lung; 98.8% with HOP-62 NSCLC; 103% in the assay on NCI-H460 lung; 100% in the assay on HOP-92 NSCLC. The growth in the assay with NCI-H522 lung is 93.5%; with A549/ATCC NSCLC, 111%; with 786-0 renal, 99.9%; in the assay on COLO 205 colon it was 106%.

For the compound `NS(=O)(=O)c1ccc(-n2ncc3c(=O)[nH]c(CN4CCN(c5cc6c(cc5F)c(=O)c(C(=O)O)cn6C5CC5)CC4)nc32)cc1`, the growth is 87.9% in the assay with NCI-H23 lung; 100% with NCI-H226 lung; 102% in the assay with NCI-H322M lung; 113% in the assay on HOP-62 NSCLC; 101% in the assay on NCI-H460 lung; 88.4% in the assay on HOP-92 NSCLC. For the same compound, the growth was 91.8% in the assay on NCI-H522 lung, 104% in the assay with A549/ATCC NSCLC, 96.1% in the assay with 786-0 renal and 114% with COLO 205 colon.

On to `COc1ccc2nc3cc(Cl)ccc3c(N3CCN(c4ccnc(N5CCN(C)CC5)n4)CC3)c2c1`, for which the growth in the assay with NCI-H23 lung is 34.6%; with NCI-H226 lung, 90.2%; in the assay on NCI-H322M lung it was 94.2%; with HOP-62 NSCLC it was 73.4%; with NCI-H460 lung, 64.7%; in the assay on HOP-92 NSCLC it was 59.6%. In addition, the growth is -60.4% (active) in the assay with NCI-H522 lung, 83.4% in the assay with A549/ATCC NSCLC, 78.9% in the assay on 786-0 renal and -45.3% (active) in the assay on COLO 205 colon.

For `CCOC(=O)CC(C)=N`, the growth in the assay on NCI-H23 lung was 118%; with NCI-H226 lung it was 106%; in the assay with NCI-H322M lung, 121%; in the assay with HOP-62 NSCLC it was 107%; in the assay on NCI-H460 lung, 109%; with HOP-92 NSCLC, 99.4%. Moreover, the growth with NCI-H522 lung was 92%; with A549/ATCC NSCLC, 101%; with 786-0 renal it was 103%; in the assay with COLO 205 colon, 108%.

`COc1ccc(-c2c3c(nc4n[nH]c(-c5ccc(Cl)cc5)c24)-c2ccccc2C(=O)C3=O)cc1`: the growth with NCI-H23 lung was -53% (active); in the assay with NCI-H226 lung it was 42.3%; in the assay on NCI-H322M lung, 84%; in the assay on HOP-62 NSCLC, 29.1%; with NCI-H460 lung, -12.9% (active); with HOP-92 NSCLC, 9.32% (active). Also, the growth in the assay on NCI-H522 lung is -59.7% (active); in the assay on A549/ATCC NSCLC, 35.9%; with 786-0 renal, 7.58% (active); in the assay with COLO 205 colon it was 70.6%.

In the case of `CCC(=O)Oc1ccc(/C(=C(\C)c2ccccc2)c2ccc(OCCN(CC)CC)cc2)cc1`, the growth in the assay on NCI-H23 lung is 89.1%; in the assay on NCI-H226 lung, 95.8%; with NCI-H322M lung it was 96.2%; in the assay on HOP-62 NSCLC, 95.3%; with NCI-H460 lung it was 80.9%; with HOP-92 NSCLC it was 61%. The growth in the assay on NCI-H522 lung was 73.5%; in the assay with A549/ATCC NSCLC it was 84.9%; in the assay with 786-0 renal, 70.1%; in the assay on COLO 205 colon, 74.6%.

With `c1ccc(CSc2ncnc3nc[nH]c23)nc1`, the growth was 99.1% in the assay on NCI-H23 lung; 91.4% with NCI-H226 lung; 103% in the assay on NCI-H322M lung; 92.2% with HOP-62 NSCLC; 104% in the assay with NCI-H460 lung; 135% in the assay with HOP-92 NSCLC. For the same compound, the growth in the assay on NCI-H522 lung is 82.7%; with A549/ATCC NSCLC, 106%; in the assay on 786-0 renal, 92.4%; in the assay on COLO 205 colon it was 121%.

Consider `O=[N+]([O-])c1cccc(-c2nc3sccn3c2-c2ccnc(NCCCNS(=O)(=O)c3ccc(Br)cc3)n2)c1`, for which the growth in the assay with NCI-H23 lung was 41.4%; with NCI-H226 lung it was 41%; in the assay on NCI-H322M lung, 76.1%; in the assay with HOP-62 NSCLC, 74.7%; with NCI-H460 lung, 66.7%; with HOP-92 NSCLC, 78%. The growth in the assay with NCI-H522 lung is 37.4%; in the assay on A549/ATCC NSCLC, 53.8%; in the assay with 786-0 renal, 75.5%; with COLO 205 colon it was 41.3%.

Take `CC[C@H](Nc1ncnc(N)c1C(N)=O)c1nc2cccc(NCc3ccc(C(=O)NO)cc3)c2c(=O)n1-c1ccccc1`: the growth was 91.7% in the assay with NCI-H23 lung; 102% in the assay with NCI-H226 lung; 86.9% with NCI-H322M lung; 78% in the assay on HOP-62 NSCLC; 79.5% in the assay with NCI-H460 lung; 21.5% in the assay with HOP-92 NSCLC. Moreover, the growth in the assay on NCI-H522 lung is 35.9%; in the assay with A549/ATCC NSCLC, 98.2%; with 786-0 renal it was 90.3%; in the assay on COLO 205 colon, 78.3%.

For the compound `CN[C@@]12CC3(C=CC(=O)C=C3)O[C@]1(Cc1ccc(OC)cc1)N(C)C(=O)N2`, the growth in the assay on NCI-H23 lung was 91%; in the assay on NCI-H226 lung it was 89.4%; with NCI-H322M lung, 79.9%; in the assay with HOP-62 NSCLC, 114%; in the assay on NCI-H460 lung, 101%; with HOP-92 NSCLC it was 94.4%. Moreover, the growth in the assay with NCI-H522 lung is -23.6% (active); in the assay on A549/ATCC NSCLC, 74.4%; in the assay on 786-0 renal it was 84.2%; in the assay on COLO 205 colon, 47.3%.

As for `COc1cc(/C=C2\CN(C(=O)CCN3CCC(=NO)CC3)C/C(=C\c3cc(OC)c(OC)c(OC)c3)C2=O)cc(OC)c1OC`, the growth in the assay with NCI-H23 lung was -21.9% (active); in the assay on NCI-H226 lung it was -6.36% (active); with NCI-H322M lung, -89.2% (active); in the assay with HOP-62 NSCLC, -47.2% (active); in the assay with NCI-H460 lung, -64% (active); in the assay with HOP-92 NSCLC, -49.2% (active). Moreover, the growth is -74.7% (active) in the assay on NCI-H522 lung, 2.51% (active) with A549/ATCC NSCLC, -38.6% (active) with 786-0 renal and -85.8% (active) in the assay on COLO 205 colon.

Turning to `Clc1nc(Cl)c2c3c(sc2n1)CCCC3`, the growth with NCI-H23 lung was 32.5%; in the assay on NCI-H226 lung, 3.63% (active); in the assay with NCI-H322M lung, 90.2%; with HOP-62 NSCLC, 91.4%; with NCI-H460 lung, 109%; in the assay on HOP-92 NSCLC, 103%. Besides, the growth was 7.65% (active) in the assay with NCI-H522 lung, 120% with A549/ATCC NSCLC, 96.1% in the assay with 786-0 renal and 5.1% (active) with COLO 205 colon.

Turning to `Cc1ccn2c(-c3csc(Nc4cccc(O)c4)n3)c(C)nc2c1`, the growth was 25.5% in the assay with NCI-H23 lung; 35.7% in the assay with NCI-H226 lung; 58.4% in the assay on NCI-H322M lung; 2.98% (active) in the assay on HOP-62 NSCLC; 13.7% with NCI-H460 lung; 52.2% in the assay on HOP-92 NSCLC. Besides, the growth with NCI-H522 lung was -17.4% (active); in the assay on A549/ATCC NSCLC it was 38.9%; in the assay on 786-0 renal it was 40.1%; with COLO 205 colon, -87.1% (active).
